Measurements: PubChem BioAssay (NCI)
About 83,000 compounds went through this panel and 20% of them were active in at least one assay; those are over-represented in the sample as a whole.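 Results are percent growth after 48 hours of single-concentration exposure. 100 means growth as in untreated cells, lower positive values show inhibition; negative values down to -100 show cell death.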 Values without a mark were called inactive. Activity calls are given as the source filed them. How the source made its calls: active means growth percent below 10; inactive means the rest.

Legend:
Assay in all cases: NCI-60 one-dose screen, 48 h (100 = growth as untreated, 0 = no growth, -100 = all killed)
Conditions in all cases: 10 µM unless noted
[1] = test system: DU-145 prostate
[2] = test system: K-562 leukemia
[3] = test system: MALME-3M melanoma
[4] = test system: MDA-MB-231 breast
[5] = test system: RXF 393 renal
[6] = test system: SF-268 CNS
[7] = test system: SF-295 CNS
[8] = test system: SF-539 CNS
[9] = test system: UACC-257 melanoma
[10] = test system: M14 melanoma
[11] = test system: HCT-15 colon
[12] = test system: HT29 colon
[13] = test system: SNB-75 CNS
[14] = test system: SNB-19 CNS
[15] = test system: U251 CNS
[16] = test system: PC-3 prostate
[17] = test system: SK-MEL-5 melanoma
[18] = test system: UACC-62 melanoma
[19] = test system: LOX IMVI melanoma
[20] = test system: SK-MEL-28 melanoma

Structure (SMILES)	growth [1]	growth [2]	growth [3]	growth [4]	growth [5]	growth [6]	growth [7]	growth [8]	growth [9]	growth [10]	growth [11]	growth [12]	growth [13]	growth [14]	growth [15]	growth [16]	growth [17]	growth [18]	growth [19]	growth [20]
O=C(C[n+]1ccn(CC(OCc2ccc(Cl)cc2Cl)c2ccc(Cl)cc2Cl)c1)c1ccc(F)cc1 (stereo not given)	-93.1% (active)	-17.2% (active)	-84.8% (active)	-96.7% (active)	-94.2% (active)	-93.3% (active)	-90.2% (active)	-91.9% (active)	-89.6% (active)	-97.3% (active)	75.7%	-73.8% (active)	-99% (active)	-95.9% (active)	-81.7% (active)	-88.5% (active)	-99.3% (active)	-95.8% (active)	-87.4% (active)	-95.5% (active)
c1cc2ccc1CNCCN1CCNCc3ccc(cc3)Oc3ccc(cc3)CNCCN(CCNCc3ccc(cc3)O2)CCNCc2ccc(cc2)Oc2ccc(cc2)CNCC1	-88.6% (active)	-23.7% (active)	-5.04% (active)	-87% (active)	-30.8% (active)	-88% (active)	6.02% (active)	-89.2% (active)	37.5%	94.8%	95.4%	-74.7% (active)	-73.1% (active)	-91.2% (active)	-99.7% (active)	-85.5% (active)	66.1%	-76% (active)	-94.1% (active)	14.7%
CC1=C/C(=C(\c2cc(C)c(O)c(C(=O)O)c2)c2c(Cl)cccc2Cl)C=C(C(=O)O)C1=O	118%	114%	88.3%	99.9%	120%	104%	100%	100%	106%	97.4%	105%	97.8%	90.3%	91.3%	104%	89%	100%	94.9%	95.7%	116%
CCN(CC)CCCOc1ccc2c(c1)O/C(=C\c1cccc(OC)c1)C2=O	86.8%	21.5%	90.5%	87.1%	85.6%	86.1%	93.4%	86.7%	100%	92.6%	53.5%	50.2%	71.8%	92.6%	76.7%	94.6%	91.2%	95.6%	70.7%	101%
CSc1nc2sc3cc(Cl)c(Cl)cc3n2c(=N)c1C#N	107%	116%	101%	83.7%	149%	104%	99%	91.3%	99.8%	94.3%	104%	94.6%	69.2%	100%	105%	97.6%	86.4%	82.2%	94.5%	108%
CCOC(=O)c1ccc2nc(-c3c(C)nn(-c4ccccc4)c3N3CCOCC3)[nH]c2c1	105%	91.2%	98.7%	69.9%	92.1%	94.3%	96.2%	95.8%	106%	89.3%	103%	110%	84.9%	98.6%	90.8%	86.9%	94.2%	77.5%	82%	110%
COc1ccc(CC(C#N)c2ccc(Cl)cc2)cc1 (stereo not given)	77.3%	41.6%	89.3%	79.7%	92.1%	78%	78.9%	85.1%	91.7%	73.3%	60.6%	55.3%	75.9%	82.1%	77.6%	85.9%	76.8%	69.6%	79.3%	91.5%
O=C(NCCCCCCCNC(=O)OCc1ccc2c(Cl)cc(Cl)c(O)c2n1)OCc1ccc2c(Cl)cc(Cl)c(O)c2n1	-87.3% (active)	2.04% (active)	-87.4% (active)	-72% (active)	-90.1% (active)	-58.8% (active)	1.17% (active)	-96.6% (active)	-41.6% (active)	-76.4% (active)	-24.6% (active)	-67% (active)	-92.4% (active)	0.446% (active)	-90.8% (active)	-54.5% (active)	-96.1% (active)	-79.3% (active)	-88.5% (active)	-83.1% (active)
